# An excerpt weighted towards active compounds, which were near 3.6% of everything screened.
# D1 antag: Antagonist of Human D 1 Dopamine Receptor: qHTS; D(1A) dopamine receptor (Homo sapiens), P21728; HEK293 TREx D1 cells, calcium flux, dopamine EC80; active compounds read low; activity change, negative = inhibition, % at 10 µM; 360,000 tested, 3.2% active; AID 504652, 2011; in the data active = activity change below about -30%; also: % is scaled to controls: 0 for no effect and ±100 for the full control effect
# Target sequence (P21728 whole entry, looked up): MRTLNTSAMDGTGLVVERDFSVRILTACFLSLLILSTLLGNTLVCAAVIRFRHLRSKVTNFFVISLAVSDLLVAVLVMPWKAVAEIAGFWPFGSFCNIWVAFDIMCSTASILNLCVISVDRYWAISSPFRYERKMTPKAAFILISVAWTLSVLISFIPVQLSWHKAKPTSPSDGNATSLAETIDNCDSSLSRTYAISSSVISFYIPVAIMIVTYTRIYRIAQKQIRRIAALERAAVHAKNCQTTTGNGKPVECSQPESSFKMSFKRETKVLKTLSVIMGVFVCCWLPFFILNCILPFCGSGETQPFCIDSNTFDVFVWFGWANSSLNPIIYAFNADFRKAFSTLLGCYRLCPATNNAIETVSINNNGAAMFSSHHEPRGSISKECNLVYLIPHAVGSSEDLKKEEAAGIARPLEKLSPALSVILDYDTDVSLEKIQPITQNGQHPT
#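 HEK293 T-REx cells expressing inducible, force-coupled D1 receptor; no-wash Ca dye, 30–90 min RT. Cmpd → 180 s read at 1 Hz → EC80 DA → 180 s read.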
# TRHR ag: qHTS for Small Molecule Agonists and Allosteric Enhancers of Human TRH Receptor: Primary Screen for Agonists. Thyrotropin-releasing hormone receptor (Homo sapiens), P34981. activation, % at 2 µM. AID 493084, 2011. 360,000 tested, 0.18% active. TRHR cells, calcium flux fluo-8, FDSS agonist mode; also: 0% is about no effect
#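 In this calcium-flux screen, cells bearing human TRHR are dye-loaded with fluo-8, baselined for 10 cycles, then exposed to library compounds; positive kinetic calcium responses during the agonist phase mark hits, with TRH as control.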
# D1 ag: Allosteric Agonists of the Human D1 Dopamine Receptor: qHTS; 360,000 tested, 1% active; HEK293 T-REx D1 cells, calcium flux, agonist mode; activation, % at 2 µM; D(1A) dopamine receptor (Homo sapiens), P21728; also: 0% is about no effect
#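 Agonism was scored from calcium flux recorded over 180 s (1 read/s) after pintool compound addition, following a 10-cycle baseline. Cells were inducible force-coupled HEK293 TREx D1, plated overnight at 30 C and loaded with no-wash calcium dye.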
# D1 potentiator: Potentiators of Human D1 Dopamine Receptor: qHTS | D(1A) dopamine receptor (Homo sapiens), P21728 | HEK293 TREx D1 cells, calcium flux, dopamine EC20 potentiation | potentiation, % at 10 µM | 360,000 tested, 0.036% active | AID 504651, 2011; in the data active = potentiation above about 30%; also: 0% is about no effect
# TRHR PAM: qHTS for Small Molecule Agonists and Allosteric Enhancers of Human TRH Receptor: Primary Screen for Enhancers | Thyrotropin-releasing hormone receptor (Homo sapiens), P34981 | 360,000 tested, 0.66% active | enhancement, % at 2 µM | TRHR cells, fluo-8 calcium fluorescence, EC20 TRH enhancement; in the data active = enhancement above about 30%; also: 0% is about no effect
#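 TRHR-expressing cells loaded with fluo-8 calcium dye were read kinetically (ex 480/em 530) during compound addition, then stimulated with an EC20 of TRH (10 nM final). Enhancement of the Gq-mediated intracellular calcium response was scored.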
# LDHA inh: qHTS assay for inhibitors of human lactate dehydrogenase; L-lactate dehydrogenase A chain (Homo sapiens), P00338; purified LDHA, NADH/diaphorase-resazurin fluorescence; active compounds read low; activity change, % (values are at about 110 or 230 µM); 480,000 tested, 0.15% active; in the data active = activity change below about -30%;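 also: plate controls were DMSO wells for no effect and wells without enzyme for full effect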
#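 Resorufin fluorescence (ex540/em590), read at 0 and 20 min after diaphorase/resazurin addition, reports the NADH left after a 5 min room-temperature reaction of 2 nM human LDH5 with 0.06 mM NADH and 0.2 mM pyruvate.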
# * hit, by the source's call; / = no result shown; ! = not confirmed by another sample. Rule as the data show it, unless noted: active = activation above about 30%; inactive = the rest.
SMILES,D1 antag,TRHR ag,D1 ag,D1 potentiator,TRHR PAM,LDHA inh
CCCCC(=O)Nc1cc(-c2nc3cccnc3s2)ccc1C,-1,0,1,0,-9,-7
C/C(=N\NC(=O)c1c(Cl)cnn1C)c1ccc(NC(=O)c2ccc(Br)o2)cc1,-43*,0,2,-8,12,-11
CN1CCN(C(=O)c2cc(Cl)ccc2NC(=O)c2ccc(Cl)cc2Cl)CC1,-31*,0,0,-6,3,-8
CCOC(=O)NN1C(=O)c2ccccc2NC1c1ccccn1 (stereo unspecified),-30*,0,3,-3,-3,-7
COc1cccc(-c2c(C(=O)N/N=C(\C)c3cccnc3)nnn2-c2nonc2N)c1,-11,0,2,1,11,-4
COc1ccc2[nH]c(C(=O)N3CCc4ccccc4C3)cc2c1,/,/,/,/,/,7
Cn1c(=O)[nH]c(=O)c2c1nc(Sc1nc3ccccc3[nH]1)n2Cc1ccccc1Cl,/,/,/,/,/,3
CC1CCc2noc(NC(=O)COc3ccc(C(C)(C)C)cc3)c2C1 (stereo unspecified),/,/,/,/,/,3
C/C(=N/NC(=O)c1ccncc1)c1cc2ccc(O)cc2oc1=O,-7,24,41*,-2,5,4
Cc1ccc(C)c(N2CCN(C(=O)c3ccc4[nH]c(C)c(C)c4c3)CC2)c1,-33*,0,0,-4,23,-2
CCC(=O)Nc1ccccc1C(=O)OC/C(=N\O)c1ccc(OC)cc1,/,/,/,/,/,-1
O=[N+]([O-])c1ccc(-c2nc(-c3cccs3)c(-c3cccs3)[nH]2)cc1,-11,0,38*,-2,3,-6
COc1ccc(C(=O)N2CCC(C(=O)Nc3ccc(Cl)cc3)CC2)cc1,-42*,-1,16,-3,8,-1
CCC(CC)C(CNC(=O)c1ccc(Cl)cc1F)N1CCOCC1 (stereo unspecified),/,/,/,/,/,5
Fc1cccc(-c2nc(CN3CCCC3c3nnc4ccccn34)co2)c1 (stereo unspecified),/,/,/,/,/,-1
O=C(Cn1c(=O)oc2cc(S(=O)(=O)N3CCCCC3)ccc21)NCc1ccc(F)cc1,-37*,0,41*,-4,5,3
O=c1c(Cl)c(N2CCN(S(=O)(=O)c3ccc4c(c3)CCC4)CC2)cnn1-c1ccccc1,/,/,/,/,/,9
COc1ccc(-n2c(NCCN(C)C)nc3sc4c(c3c2=O)CCCCC4)cc1,2,2,56*,-4,1,4
COc1ccc([N+](=O)[O-])cc1NC(=O)Nc1cccc(Cl)c1,-41*,0,5,-3,-2,1
COc1ccc(S(=O)(=O)N(C)CC(=O)NC2CCCCC2)cc1Cl,-2,-1,1,2,-1,-9
COc1ccc(C2=NS(=O)(=O)N(C)C(C(=O)N3CCN(C)CC3)=C2)cc1OC,/,/,/,/,/,0
O=C(NCCc1ccccc1)C(=O)NCC1OCCCN1S(=O)(=O)c1cc(F)ccc1F (stereo unspecified),-15,1,2,1,0,-6
Cc1cccc(C)c1-n1nnnc1SC(C(=O)N(C)C)c1ccccc1 (stereo unspecified),/,/,/,/,/,0
Cc1cccc(S(=O)(=O)c2cn(C)c3cc(N4CCN(c5ccccc5)CC4)c(F)cc3c2=O)c1,-1,0,4,0,32*,1
Cc1ccc(N2C(=O)C3C(C(=O)c4ccccc4)=NN(c4ccccc4)C3C2=O)cc1 (stereo unspecified),-11,-1,117*,-6,-1,-3
SMILES,D1 antag,TRHR ag,D1 ag,D1 potentiator,TRHR PAM,LDHA inh
CCCCCCc1cc2cc(S(=O)(=O)c3ccc(Cl)cc3)c(=O)oc2cc1O,-6,12,32*,-2,-8,-13
Cc1ccc(S(=O)(=O)NCc2ccc(C(=O)NCCCN3CCC(Cc4ccccc4)CC3)cc2)cc1,-83*,0,30,-15,5,-3
Cc1ccc(C)c(NC(=O)c2nnn(Cc3ccccc3)c2N)c1,25,3,17,4,-1,5
O=C(CCC(=O)N1CCN(c2ccccc2F)CC1)N1CCN(c2ccc(F)cc2)CC1,-14,0,4,-1,1,0
Cc1ccc(NC(=O)CSc2nnc(C)c(=O)n2N)c(C)c1,11,-1,4,-5,9,-37*
CN(Cc1ccccc1)C(=O)c1ccc(NC(=O)Cc2cccc(NC(=O)C3CCCN(C(=O)CCc4ccccc4)C3)c2)cc1 (stereo unspecified),-33*,1,8,-4,0,0
COc1cc(-c2nc(SCC(=O)Nc3ccc4c(c3)OCO4)c(-c3ccccc3)[nH]2)cc(OC)c1OC,1,0,0,-4,-8,-1
Cn1c(=O)[nH]c(=O)c2c1nc(N1CCN(c3ccccc3)CC1)n2Cc1ccccc1F,/,/,/,/,/,-2
O=C(CS(=O)(=O)Cc1ccccc1)N1CCN(Cc2ccc3c(c2)OCO3)CC1,-37*,0,5,-1,1,4
C#Cc1ccc(C(=O)NCc2ccc(N3CCCC3=O)cc2)cc1,-32*,0,6,-8,5,-3
Cc1ccc(Cn2c(C)nc3ccc([N+](=O)[O-])cc3c2=O)cc1,-25,0,1,-5,-11,3
COc1ccc(S(=O)(=O)N(CCc2ccccc2)CC(=O)Nc2cc(C)ccc2C)cc1,21,2,18,-1,-4,-3
CCOc1cc2c(cc1/C=C/c1noc(C)c1[N+](=O)[O-])OC(C)C2 (stereo unspecified),-17,97*,74*,6,5,-2
O=C1CSC(c2cccnc2)N1c1cccc(Cl)c1 (stereo unspecified),-9,0,2,0,-3,-10
Cc1cccc(C(=O)Oc2csc(=S)n2C(=O)c2cccc(C)c2)c1,1,0,1,1,3,-33*
COc1ccc(C(=O)N[C@H](C(=O)NC2CCCCC2)C(C)C)cc1,/,/,/,/,/,-2
COc1ccc(S(=O)(=O)c2nnn(-c3cccc(OC)c3)c2N)cc1,1,2,30,-2,-1,-2
CC(NC(=O)c1ccc(S(=O)(=O)N(C)C)cc1)c1cc2ccccc2o1 (stereo unspecified),/,/,/,/,/,4
COCCN1CCN(C(=O)c2cc(COc3ccc(F)cc3F)on2)CC1,-4,0,0,-4,-4,-56*
Cc1cccc(Cc2cnc(NC(=O)c3ccc4c(c3)CC(c3ccccc3)OC4=O)s2)c1 (stereo unspecified),0,0,1,0,8,-1
